Bioassay records deposited in PubChem by National Center for Advancing Translational Sciences (NCATS).
D2 ag-1: D2 dopamine receptor (human) agonism | hit rate 0.53% among 340,000 | P14416 | activation, % at 2 µM | HEK293 T-REx D2 cells, calcium flux agonist mode | AID 485358;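 active means activation over 3 SD above normal in the single-dose calcium agonist read, cut at about 30% in these data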
Target sequence (P14416 whole entry, looked up): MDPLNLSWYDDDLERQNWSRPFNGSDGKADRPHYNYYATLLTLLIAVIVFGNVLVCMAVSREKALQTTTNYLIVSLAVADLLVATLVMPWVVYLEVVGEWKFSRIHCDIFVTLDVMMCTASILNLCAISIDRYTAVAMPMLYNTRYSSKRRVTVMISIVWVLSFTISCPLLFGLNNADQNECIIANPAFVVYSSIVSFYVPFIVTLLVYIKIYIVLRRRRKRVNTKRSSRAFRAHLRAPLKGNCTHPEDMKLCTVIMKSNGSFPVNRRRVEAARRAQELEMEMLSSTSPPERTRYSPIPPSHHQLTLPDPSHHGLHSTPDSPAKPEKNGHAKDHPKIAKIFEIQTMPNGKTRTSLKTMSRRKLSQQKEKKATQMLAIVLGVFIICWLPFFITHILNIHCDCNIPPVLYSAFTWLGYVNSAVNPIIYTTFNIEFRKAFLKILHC
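Tetracycline-induced HEK293 T-REx cells with force-coupled D2 receptor, plated overnight at 30 C, loaded with no-wash calcium dye. After a 10 s baseline, compound was pin-added and calcium flux read kinetically for 180 s; calcium rises flagged agonists.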
D2 PAM-1: potentiates the human D2 dopamine receptor allosterically; AID 624464; hit rate 0.23% among 360,000; P14416; DiscoveRx D2 beta-arrestin cells, luminescence, 90 min; 100% = 57 uM dopamine signal; potentiation, % (no concentration beside the values); in the data active means potentiation above about 50%
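PathHunter D2 cells, attached overnight at 37 deg C, received compound in DMSO plus dopamine at EC20 (50 nM final) for 90 min at 37 deg C. Beta-arrestin recruitment was read as luminescence after 1 h with detection reagent at ambient temperature.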
D2 antag: antagonizes the human D2 dopamine receptor; P14416; HEK293 TREx D2 cells, calcium flux, dopamine EC80; inhibition, % at 10 µM; hit rate 2% among 340,000; in the data active means inhibition above about 30%; inactive means below that, where a call was filed
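Inhibition of EC80 dopamine-driven calcium flux, recorded kinetically, defines activity here; cells are a tetracycline-induced HEK293 T-REx line expressing force-coupled D2.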
D2 PAM-2: D2 dopamine receptor (human) potentiation. AID 485347. hit rate 0.34% among 340,000. P14416. potentiation, % at 10 µM. HEK293 T-REx D2, calcium flux, EC20 dopamine potentiation;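 active means potentiation over 3 SD above the plate norm, cut at about 30% in these data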
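Potentiation of an EC20 dopamine calcium response measured kinetically over 180 s, after a preceding 180 s compound-only read flagging agonists. Cells: inducible Hek293 Trex D2 line, 4000/well, cultured overnight at 30 C before dye loading.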
D2 ag-2: agonists of human D2 dopamine receptor (beta-arrestin) | P14416 | hit rate 0.084% among 360,000 | DiscoveRx PathHunter D2 beta-arrestin, luminescence, 90 min; 100% = 57 uM dopamine signal | activation, % (concentration not given with the values); in the data active means activation above about 40%
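Agonist mode: compounds alone added to overnight-plated D2 PathHunter cells for 90 min at 37 C, with 57 uM final dopamine (EC100) defining full response. Beta-arrestin recruitment detected by chemiluminescent reagent, read after 1 h at ambient temperature.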
Hits are given with their value. Shown are actives, neighbours in structure and some others; about 2.4% of the full set was active somewhere.

How did Cc1cccc(NS(=O)(=O)Cc2ccccc2)n1 do in these assays?
D2 ag-1: inactive; D2 PAM-1: inactive; D2 antag: inactive; D2 PAM-2: inactive; D2 ag-2: inactive

How did CNC(=O)c1nn(-c2ccc(Cl)cc2)ccc1=O do in these assays?
D2 ag-1: inactive; D2 PAM-1: inactive; D2 antag: 33; D2 PAM-2: inactive; D2 ag-2: inactive

What do the screens show for `CCOC(=O)c1ccccc1NC(=O)CSc1nccn1C`?
D2 ag-1: inactive; D2 PAM-1: inactive; D2 antag: inactive; D2 PAM-2: 53; D2 ag-2: inactive

How did Cc1ccc(Cn2c(CCNC(=O)c3cccc(C)c3)nc3ccccc32)cc1 do in these assays?
D2 ag-1: inactive; D2 PAM-2: inactive

What do the screens show for `O=C(CSc1nc(-c2cccc(Cl)c2)nc2cc(=O)[nH]n12)Nc1ccccc1`?
D2 PAM-2: inactive

Results for CC[C@@H](C(=O)[C@@H](C)[C@@H](O)[C@H](C)CCc1ccc(C)c(O)c1C(=O)O)[C@H]1O[C@](CC)([C@H]2CC[C@](O)(CC)[C@H](C)O2)C[C@@H]1C ?
D2 ag-1: inactive; D2 PAM-1: inconclusive; D2 antag: 49; D2 PAM-2: inactive; D2 ag-2: inconclusive

Results for CCCCC(=O)Nc1nc2c(s1)COc1ccccc1-2 ?
D2 ag-1: inactive; D2 PAM-1: inactive; D2 antag: 52; D2 PAM-2: inactive; D2 ag-2: inactive

What do the screens show for `Nc1ccc2ncccc2c1N`?
D2 PAM-1: inactive; D2 ag-2: inactive

What do the screens show for `CCC(=O)Nc1ccc2c(c1)OCCO2`?
D2 ag-1: inactive; D2 PAM-1: inactive; D2 antag: inactive; D2 PAM-2: 30; D2 ag-2: inactive

How did Cc1c2cnn(CC(=O)N3CCN(c4ccccc4)CC3)c(=O)c2c(C)n1Cc1ccc(F)cc1 do in these assays?
D2 ag-1: inactive; D2 PAM-2: inactive

Results for COc1cccc(N2CC(NC(=O)c3ccc(S(=O)(=O)N4CCOCC4)cc3)CC2=O)c1 (stereo not given) ?
D2 ag-1: inactive; D2 PAM-2: inactive

What do the screens show for `Cc1ccc(C)c(N2CCN(C(=O)c3ccc4c(Cl)c5c(nc4c3)CCCC5)CC2)c1`?
D2 PAM-2: inactive

How did Cc1ccc(NC(=O)CSc2nc3n[nH]c(C)c3c(=N)n2-c2ccccc2C)cc1C do in these assays?
D2 ag-1: inactive; D2 PAM-2: inactive

How did COC(=O)Nc1nnc(Cc2ccccc2)s1 do in these assays?
D2 ag-1: inactive; D2 PAM-1: inactive; D2 antag: inactive; D2 PAM-2: inactive; D2 ag-2: inactive

What do the screens show for `Cc1ccc(CN2CCN(Cc3ccc(-n4cccn4)cc3)CC2CCO)cc1` (stereo not given)?
D2 ag-1: inactive; D2 PAM-1: inactive; D2 antag: inactive; D2 PAM-2: inactive; D2 ag-2: inactive

Results for CCn1c(=O)n(CC)c2cc(N3CCCC3)c(NC(=O)Nc3cc(C)cc(C)c3)cc21 ?
D2 ag-1: inactive; D2 PAM-2: inactive

How did O=C1CN(C(=O)c2ccc(S(=O)(=O)N3CCCC3)cc2)C(c2ccccc2)c2cc(Br)ccc2N1 (stereo not given) do in these assays?
D2 ag-1: inactive; D2 PAM-2: inactive

How did O=C1C2CCCCN2C(=O)N1CCCN1CCN(c2ccc(F)cc2)CC1 (stereo not given) do in these assays?
D2 ag-1: inactive; D2 PAM-1: inactive; D2 antag: inactive; D2 PAM-2: inactive; D2 ag-2: inactive

How did CC(SC1=Nc2ccccc2C2CC=NN12)C(=O)NC1(C#N)CCCCC1 (stereo not given) do in these assays?
D2 ag-1: 44; D2 PAM-1: inactive; D2 antag: inactive; D2 PAM-2: inactive; D2 ag-2: inactive

Results for CC(=O)OCC(=O)C1(O)CCC2C3CCC4=CC(=O)CCC4(C)C3(F)C(O)CC21C (stereo not given) ?
D2 PAM-1: inactive; D2 ag-2: inactive

What do the screens show for `COc1cc(OC)cc(C(=O)NCc2cccnc2)c1`?
D2 ag-1: inactive; D2 PAM-1: inactive; D2 antag: inactive; D2 PAM-2: 30; D2 ag-2: inactive

Results for CC(CN1CCN(CCOCCO)CC1)CN1c2ccccc2Sc2ccc(Cl)cc21 (stereo not given) ?
D2 PAM-1: inactive; D2 ag-2: inactive

Results for COc1ccccc1N1CCN(CC(O)COc2ccc3c(c2)OCO3)CC1 (stereo not given) ?
D2 ag-1: inactive; D2 PAM-1: inactive; D2 antag: inactive; D2 PAM-2: inactive; D2 ag-2: inactive
